# Potency and affinity values are given separately. Calls of active or inactive are those of the source.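 The calls were made as follows: active = fluorescent signal decreased by at least 40%; inconclusive = no clear call, values can overlap the other calls; inactive = the rest, including activity opposite to the expected direction.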
# Assay: fibronectin fibrillogenesis inhibitors in fibroblasts, dose response, AH1F cells, Alexa488-fibronectin fluorescence, cherry-pick, set 2 (AID 1117283);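 also: AH1F fibroblasts given Alexa488-labelled fibronectin at 24 nM final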
# Conditions: Alexa488-fibronectin deposition fluorescence, overnight; series mostly up to 35 µM; activity change, negative = inhibition: at the top concentration
row,SMILES,"activity change, negative = inhibition"
1,CN(C)C(=O)c1ccc(-c2ccc3c(c2)[C@@H]2[C@@H](CCN2C(=O)c2ccc(F)cc2)[C@@H](CO)N3C)cc1,-0.065% (inactive)
2,C[C@@H]1CN([C@H](C)CO)C(=O)c2cc(NC(=O)CCCN(C)C)ccc2O[C@@H]1CN(C)Cc1ccc(-c2ccccc2)cc1,2.6% (inactive)
3,COc1ccc(C)cc1N(CC(=O)Nc1cccc(N(C)S(C)(=O)=O)c1)S(C)(=O)=O,-1.69% (inactive)
4,CCOC(=O)c1cnc(SCc2nc(N)nc(Nc3ccc(OC)cc3)n2)nc1N,3.31% (inactive)
5,C[C@H](O)C#Cc1ccc2c(c1)O[C@H](CN(C)C)[C@@H](C)CN([C@H](C)CO)S2(=O)=O,-7.32% (inactive)
6,C[C@@H]1CN([C@@H](C)CO)C(=O)c2cc(-c3ccncc3)cnc2O[C@@H]1CN(C)C(=O)Cc1cccnc1,0.086% (inactive)
7,C[C@H](CO)N1C[C@H](C)[C@@H](CN(C)Cc2ccc(-c3ccccc3)cc2)Oc2ccc(NC(=O)CCCN(C)C)cc2C1=O,0.831% (inactive)
8,Cc1cccc(NC(=O)c2ccc(C3SCC(=O)N3CCc3ccccc3)cc2)c1 (configuration not stated),-5.88% (inactive)
9,COCC(=O)Nc1ccc2c(c1)C(=O)N(C)[C@H]1CC[C@@H](CC(=O)NCc3ccccc3Cl)O[C@@H]1CO2,8.6% (inactive)
10,CC(C)(C)[S@@](=O)N1Cc2cc(C(=O)NCc3ccccc3F)nc(-c3cccc(-c4cncnc4)c3)c2[C@H]1CCO,18.3% (inactive)
11,Cc1ccn2cc(-c3ccc(NC(=O)c4ccco4)cc3)nc2c1,6.36% (inactive)
12,CO[C@H]1CN(C)C(=O)c2ccc(NC(=O)c3ccc(-c4ccccc4)cc3)cc2OC[C@@H](C)NC[C@@H]1C,-7.14% (inactive)

# Reference: PubChem BioAssay AID1117283 (Broad Institute, 2014)
